CHX counter – counter-screen hit for Shiga toxin inhibitors, cycloheximide | cell reporter, cycloheximide protein synthesis inhibition counterscreen | max response, % | hit rate 12% among 300,000; in the data active means max response mostly above about 13%, no sharp cut-off; inactive means mostly below about 14%; further: read at 38.3 µM for the half of the compounds with a filed dose; 0% is about no effect
Sm TGR block – blocks Schistosoma mansoni thioredoxin glutathione reductase; purified TGR, DTNB reduction, TNB absorbance 405 nm; Potency, µM (series often up to 114 µM), without a hit: top-dose activity change, negative = inhibition, usual class: inhibitors; hit rate 3% among 360,000; AID 485364; further: potency means the concentration at half of the fitted maximal effect; on the % scale 0 is the no-effect control and ±100 the full control effect; nearly all actives have a fitted effect of over 60% in size
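TGR 20 nM + NADPH 100 uM (dispensed conc.), cpd preinc 15 min RT; start with NADPH (500 uM addition) then DTNB (15 mM addition). Kinetic TNB absorbance, 405 nm filter. Four-parameter Hill fit across titration.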
NS1 function inh – blocks influenza NS1 protein function. hit rate 0.4% among 270,000. Potency, µM (doses to about 46.1 µM), for inactives: top-dose activity, positive = more growth; calls by dose curve; further: potency means the concentration at half of the fitted maximal effect; actives are rising curves; nearly all actives have a fitted effect of over 50% in size
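Recovery from NS1-induced slow growth read by OD600 in budding yeast switched to galactose assay medium (pH 6.0, -URA) at 1:100 dilution. Compound 23 nl per well; the matching strain lacking NS1 serves as control.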
Pf growth 96h – P. falciparum growth inhibition at 96 hour, primary screen for plastid delayed-death inhibitors | P. falciparum luciferase reporter growth, 96 h | Potency, µM (doses to about 28.7 µM), for the others: at the highest dose activity change, negative = inhibition, actives largely listed as inhibitors | hit rate 6.9% among 320,000; further: potency means the concentration at half of the fitted maximal effect; on the % scale 0 is the no-effect control and ±100 the full control effect
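Delayed-death screen, second-generation endpoint: infected erythrocytes, 2% hematocrit, 0.05% parasitemia final; 96 hours at 37 C, 5% CO2; luciferase detection reagent; luminescence decrease equals reduced growth.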
Pf growth 48h – inhibits P. falciparum growth in the first generation, 48 h; Potency, µM (highest dose often 28.7 µM), inactives show at the highest dose activity change, negative = inhibition, actives largely listed as inhibitors; hit rate 5.9% among 310,000; AID 504832; P. falciparum luciferase growth in erythrocytes, 48 h; further: potency means the concentration at half of the fitted maximal effect; on the % scale 0 is the no-effect control and ±100 the full control effect
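Erythrocytes infected with P. falciparum carrying an integrated firefly luciferase reporter (2% hematocrit, 0.1% parasitemia final) were exposed to compounds in RPMI 1640 with 0.5% Albumax at 37 C, 5% CO2. Growth inhibition was scored as reduced luminescence.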
Shiga toxin inh – Shiga toxin inhibition; Vero cells, Shiga toxin protein synthesis inhibition reporter; inhibition, % at 38.7 µM; hit rate 9.2% among 290,000; AID 2315; in the data active means inhibition mostly above about 28%, no sharp cut-off; inactive means mostly below about 43%; further: 0% is about no effect
Active calls of the source: *; i = inactive; ? = inconclusive; . = no result shown. In the library only some 21% were active in any assay of this set; here they are far more common. Unless noted, the call rests on the fitted dose curve; in most records, active means well fitted curve in the direction sought with a large enough effect; inconclusive means small, poorly fitted or top-dose-only effect, or another doubt; inactive means no such curve, though single readings can be large; an effect the other way counts as inactive or inconclusive.

SMILES | CHX counter | Sm TGR block | NS1 function inh | Pf growth 96h | Pf growth 48h | Shiga toxin inh
CN1CCN(C2=Cc3ccccc3Sc3cc(F)c(F)cc32)CC1 | -4 | -9% | -4% | ? | 6.6µM* | -11
Cc1cc(C)c(NC(=O)CSc2nc(C)cc(C)c2C#N)c(C)c1 | . | -1% | . | . | . | .
c1ccc(N2CCN(c3ccccc3)C2c2ccncc2)cc1 | 35 | -15% | -5% | . | 13µM* | 22
FC(F)(F)c1nc2ccccc2nc1N/N=C\c1ccccc1 | 19* | 19% | -8% | 16% | 10% | 94*
CC1=CC(=C2C(=O)c3ccccc3C2=O)C=C(C)N1C | 26* | -27% | 0% | -3% | 132% | 40
CC(C)N1CCN(Cc2cccs2)CC1CCO (stereo not drawn) | 2 | 4% | 12% | ? | -22% | -11
Cc1cccc(C(=O)N2CCCC(N3CCN(c4cccc(Cl)c4)CC3)C2)n1 (stereo not drawn) | 21* | -2% | -2% | -4% | -7% | 15
Cc1nn(C)c(Sc2ccccc2N)c1[N+](=O)[O-] | 29* | . | 1% | 5% | 9% | 90
CC(C)c1nc(C(=O)N2CCCC(N3CCN(c4cccc(Cl)c4)CC3)C2)cs1 (stereo not drawn) | -3 | -20% | -23% | 3.7µM* | ? | -15
C=CCOc1ccc2c(=O)n(C)c3ccccc3c2c1 | 9 | . | . | . | . | 8
Cc1ccc(N2CCN(Cc3nnc(-c4ccc5c(c4)OCO5)o3)CC2)c(C)c1 | . | 11% | . | . | . | .
CC1=Nc2ccccc2N=C(NC(=O)CN2CCN(c3ccc(F)cc3)CC2)C1c1ccccc1 (stereo not drawn) | -2 | -20% | -12% | ? | ? | 16
CCOCCCn1c(C)nc2c(c1=O)c1nc3ccccc3nc1n2-c1ccc(C)cc1 | 3 | -3% | -15% | ? | 0% | -3
COc1ccc(NC(=O)c2sc3cc(C(F)(F)F)cnc3c2-c2cccs2)cc1 | -2 | 1% | 1% | 12µM* | . | -12
c1ccc(CNc2nc(N3CCN(Cc4ccccc4)CC3)nc3ccccc23)cc1 | -5 | 4% | -64% | ? | 5.2µM* | 3
CS(=O)(=O)N1CCc2cc(C(=O)N3CCN(c4ccc(F)cc4)CC3)ccc21 | -3 | -2% | 3% | 2% | -11% | 16
C[C@@H]1CC[C@H]2[C@@H](C)C(=O)O[C@@H]3OC4(C)CC[C@@H]1C32OO4 (stereo partly drawn) | . | . | . | 0.0027µM* | 0.0034µM* | .
CCNC(=O)c1ccc(NC(=O)N2CCCCc3ccccc32)cc1 | . | -7% | . | . | . | .
CSc1ccccc1NC(=O)COC(=O)Cn1cc(C(F)(F)F)ccc1=O | . | -3% | . | 3% | -2% | .
CCOC(=O)C1CCCN(S(=O)(=O)c2cc(Br)cc3c2N(C(=O)C2CC2)CC3)C1 (stereo not drawn) | 2 | 0% | -100% | 36% | 3.3µM* | -27
COc1ccc(N2C(=O)CC(SCCc3nc4ccccc4[nH]3)C2=O)cc1 (stereo not drawn) | -3 | 0% | 6% | 6% | 0% | -19
CCc1cccc2c(C(=O)COC(=O)c3ccc(O)cc3)c[nH]c12 | 37* | -10% | 15% | -26% | 39% | 53*
CCCSc1ncc(Cl)c(C(=O)Nc2ccc(S(=O)(=O)N(C)c3ccccc3)cc2)n1 | . | 3% | . | . | . | .
CCO/C(C)=N/n1c2nc3ccccc3nc2c2c(=O)n(CC(C)C)c(C)nc21 | -2 | -35% | -3% | 2.3µM* | 2.9µM* | -12
COc1ccc(CN2CCN(C(=O)C3CCC(CNS(=O)(=O)c4ccc(C)cc4)CC3)CC2)c(OC)c1OC (stereo not drawn) | -5 | 0% | -8% | -27% | -4% | -8
SMILES | CHX counter | Sm TGR block | NS1 function inh | Pf growth 96h | Pf growth 48h | Shiga toxin inh
COc1ccc(C2CCCN2C(=S)Nc2cccc(C)c2)cc1OC (stereo not drawn) | 7 | 4% | . | ? | 12µM* | -5
CC(/C=C/c1ccc(C)o1)=C\C(=O)O | -3 | 7.9µM* | 3% | 132% | -8% | -13
Fc1ccc(CNc2nc(-c3ccco3)cc(C(F)(F)F)n2)cc1 | 2 | 25µM* | -98% | -13% | 0% | 5
CCC(OCC(O)CN1CCCCC1)c1ccccc1 (stereo not drawn) | 4 | 4% | -10% | 11% | 11% | -5
O=[N+]([O-])c1ccc(-c2c(-c3ccccc3)ncc3cc(F)ccc23)cc1 | . | -32% | . | 5.2µM* | 2.6µM* | .
CC(=O)Cn1ncc(Br)c(Br)c1=O | 0 | . | -6% | -8% | ? | -16
O=C(CSc1oc(-c2ccco2)nc1S(=O)(=O)c1ccc(Cl)cc1)c1ccc(Cl)cc1 | . | -21% | . | . | . | .
N/N=C(\Cc1cscn1)c1ccc(O)cc1O | 36* | -31% | 6% | 0% | 9% | 80*
Cc1nc(-c2ccc(S(=O)(=O)N3CCCCCC3)cc2)cs1 | 21* | 4% | -10% | -3% | 7% | 100*
COC(=O)c1ccc(/C=C/c2ccc3cccc(OC)c3n2)cc1 | -3 | -7% | -4% | ? | 9% | -9
CCCCOC(=O)c1ccc(NC(=S)NC(=O)c2ccco2)cc1 | 6 | ? | 10% | 12µM* | ? | 5
COc1ccccc1NC(=O)N1CCN(Cc2ccc3c(c2)OCO3)CC1 | -2 | 10% | -3% | 0% | 19% | 1
COc1ccc(CNC(=O)c2ccc3nc(CCc4ccccc4)oc3c2)cc1OC | . | 1% | . | . | . | .
CCC(Sc1nccn1C)C(=O)Nc1ccc(Cl)cn1 (stereo not drawn) | -6 | . | -3% | 19% | -4% | -10
COc1ccc(N2C(=O)CCC2(C#N)c2ccc(Br)cc2)cc1 (stereo not drawn) | -4 | -22% | -4% | -29% | . | -11
C/C(=N\NC(=O)c1ccc2c(c1)OCO2)c1ccc(C(=O)O)s1 | 31* | 5% | 4% | ? | 33% | 54*
Fc1ccc2c(c1)nnn2C1CCN(Cc2nnnn2C2CCCCC2)CC1 | -4 | 8% | -6% | -8% | ? | -12
CSCCC(NC(=O)c1ccco1)C(=O)N(C)CC(=O)Nc1ccccc1Br (stereo not drawn) | . | 3% | . | 11% | ? | .
CC(=O)c1cccc(CN2CCCC(C(=O)Nc3ccc(-c4ccco4)cc3)C2)c1 (stereo not drawn) | -2 | ? | 15% | -15% | 10µM* | -2
Clc1ccccc1C1SCC2Nc3ccccc3CN21 (stereo not drawn) | 49* | 2% | -1% | ? | 2% | 47
